Molecules are shown by their SMILES. Hit rate of the full screen: of about 2,300 compounds, about 2,100 (91%) were called active. The set was probably picked from earlier hits. A selection follows. Potency and affinity values are given separately. A number with no mark means an inactive call.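 Rule for the calls: active = compounds raising the signal whose fitted half-maximal concentration is at or below their top tested dose (cut at about 25 µM in these data); inconclusive = flat fit at 30 to 70% activity, or a poor fit; inactive = the rest.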

This experiment can be described thus: ATP level change in INS-1E without cytokines, dose response, counter-screen for beta-cell apoptosis protection project, INS-1E rat cells, ATP luminescence, cherry pick (AID 463229).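 Note: 0% = median of neutral control wells and 100% = median of positive control wells.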 The note with it: INS-1E rat beta cells, no cytokines, CellTiter-Glo ATP, 48 h; series mostly up to 26 µM; activity change (ATP luminescence): at the top concentration. (In general: The purpose of a counterscreen is to sort out artefacts and off-target activity.)
With `CC(=O)c1ccccc1OCCOCCOc1ccccc1C(C)=O`, the “activity change (ATP luminescence)” value is -106%.
For `Cc1cc(C)c2c(C)[nH]nc2n1`, the “activity change (ATP luminescence)” value was -7.33%.
For the compound `O=C(c1ccccc1)C(CCC(CN1CCOCC1)C(=O)c1ccccc1)CN1CCOCC1` (configuration not stated), the “activity change (ATP luminescence)” value was -27.4% [at 12 µM].
Next, `CC(=O)SC1CC(=O)N(c2c(C)cccc2C)C1=O` (configuration not stated): 0.862%.
Next, `COc1ccccc1/C=N\Nc1cc(C)nc(-n2nc(C)cc2C)n1`: 81.3%; `O=C(Nc1ccc(Nc2ccncc2)cc1)c1ccc(Nc2ccnc3ccc([N+](=O)[O-])cc23)cc1[N+](=O)[O-]`: 19.1%; `O=c1c(Cl)c2oc3ccccc3nc-2c2ccccc12`: 12.3%.
Consider `CCN(CC)c1ccc(N=C2C(=O)Nc3ccccc32)cc1`, for which the “activity change (ATP luminescence)” value is -19.5%.
Consider `O=C1CSC(c2cccnc2)N1CC1CC1` (configuration not stated), for which the “activity change (ATP luminescence)” value was -11.9%.
For the compound `Cc1ccccc1NC(=S)Nc1cccc2cnccc12`, the “activity change (ATP luminescence)” value is -4.04%.
Regarding `COc1ncnc(OC)c1S(=O)(=O)Nc1ccc(C(F)(F)F)cc1`, the “activity change (ATP luminescence)” value is -13.2%.
Turning to `Cc1ccccc1Cn1ccc(=NCc2ccccc2)cc1`, the “activity change (ATP luminescence)” value is -10.7%.
As to `Cc1ccc(S(=O)(=O)N2CCCCC2c2cccnc2)c(C)c1C` (configuration not stated), the “activity change (ATP luminescence)” value is 2.93%.
On to `Cc1ccc(Oc2nc(-c3ccccn3)nc3ccccc23)cc1`, for which the “activity change (ATP luminescence)” value was -24%.
Next, `Nc1ccc(N2CCCCC2)cc1N1CCCCC1`: 56.7%; `CC(=O)Oc1c(Cl)cc(N(C(C)=O)S(=O)(=O)c2ccccc2)c2ccccc12`: 133%.
`O=C(COC(=O)Cn1cnc2ccccc2c1=O)Nc1ccc2c(c1)OCO2`: the “activity change (ATP luminescence)” value was -9.05%.
In the case of `CC(C)OCCCNC(=S)N1CCC(C(=O)c2ccc(Cl)cc2)CC1`, the “activity change (ATP luminescence)” value was -6.47%.
The result for `CC(C)(C)n1[nH]c2c3c(ccc2c1=O)C(=O)c1ccccc1C3=O` reads -35%; that for `CCCCC[n+]1ccn(C2=C([O-])c3ccccc3C(=O)/C2=N\S(=O)(=O)c2ccccc2)c1`, 143%.
On to `CCCCN(C)CCNC(=O)c1cc2c(-c3ccccc3F)nn(C)c2s1`, for which the “activity change (ATP luminescence)” value was -5.06%.
For the compound `CC(C(c1cccs1)c1c(N)n(C)c(=O)n(C)c1=O)[N+](=O)[O-]` (configuration not stated), the “activity change (ATP luminescence)” value was -35.9%.
